Screening results: PubChem, several laboratories
Shown are actives, neighbours in structure and some others; about 2.4% of the full set was active somewhere.
Arbovirus anti: arbovirus infection inhibition | arbovirus infection cell-based antiviral screen | inhibition, % at 10 µM | 200,000 tested, 0.37% active; in the data active = inhibition above about 30%
MEKK3 PB1 HTS: modulators (inhibitors or enhancers) of MEK5 binding to human MEKK3 PB1 domain. 290,000 tested, 1.4% active. Q99759. binding response (% of control), % at 10 µM. bead-based flow cytometry, Alexa488-MEK5 binding to MEKK3; actives lie on both sides; 0 = blocked by unlabeled MEK5, 100 = vehicle;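 active = binding response more than 3 SD above or below the average of its plate-row segment, actives on both sides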;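 note: Alexa488 bead fluorescence after subtracting the streptavidin-only scavenger bead signal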
Target sequence (Q99759 whole entry, looked up, the tested form may be a part): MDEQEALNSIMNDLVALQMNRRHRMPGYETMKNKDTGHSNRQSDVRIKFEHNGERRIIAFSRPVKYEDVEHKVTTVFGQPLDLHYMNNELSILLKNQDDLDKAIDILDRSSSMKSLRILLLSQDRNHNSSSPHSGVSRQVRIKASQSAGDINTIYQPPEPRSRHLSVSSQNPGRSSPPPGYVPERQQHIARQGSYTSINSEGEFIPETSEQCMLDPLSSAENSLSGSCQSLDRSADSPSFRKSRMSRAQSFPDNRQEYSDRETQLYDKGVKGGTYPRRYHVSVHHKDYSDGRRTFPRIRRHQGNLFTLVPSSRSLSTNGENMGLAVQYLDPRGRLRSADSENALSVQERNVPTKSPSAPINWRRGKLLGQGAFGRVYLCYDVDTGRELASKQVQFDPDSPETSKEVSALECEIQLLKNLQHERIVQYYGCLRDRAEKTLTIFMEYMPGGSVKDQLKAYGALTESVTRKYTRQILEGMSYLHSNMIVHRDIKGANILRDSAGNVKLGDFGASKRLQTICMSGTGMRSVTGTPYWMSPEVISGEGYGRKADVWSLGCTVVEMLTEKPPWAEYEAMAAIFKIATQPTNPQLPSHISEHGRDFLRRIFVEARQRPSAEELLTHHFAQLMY
MEKK2 WT-MEK5: raises or lowers MEK5 binding to wildtype human MEKK2 PB1 domain | 290,000 tested, 1.1% active | bead flow cytometry, Alexa488-MEK5 binding to MEKK2 WT; actives lie on both sides | Q9Y2U5 | binding response (% of control), % at 10 µM; in the data active = binding response below about 67% or above about 130%
MEKK2 mut-MEK5: signal of MEK5 binding to mutant human MEKK2 PB1 domain; AID 1530; 290,000 tested, 0.35% active; percent response, % at 10 µM; bead flow cytometry, Alexa488-MEK5 binding to MEKK2 mutant; in the data active = percent response above about 24%, passing the limit was not always enough
Pf gametocyte: inhibitors of late stage P. falciparum gametocyte viability | inhibition, % at 10.9 µM | P. falciparum stage V gametocytes, ATP luminescence, 24 h | 150,000 tested, 0.065% active | AID 743093;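 active = inhibition above the mean plus 3 SD of compounds within the control limits, set per campaign, cut at about 38% in these data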;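 note: 0% = DMSO wells and 100% = medium only without gametocytes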
* = called active by the depositor; ? = inconclusive; . = no result shown; [ ] = remark or other dose.

SMILES	Arbovirus anti	MEKK3 PB1 HTS	MEKK2 WT-MEK5	MEKK2 mut-MEK5	Pf gametocyte
CC(Nc1n[nH]c(=O)[nH]c1=O)C(=O)N/N=C/c1cccs1 (centres undefined)	4	101	103	11	-3
O=[N+]([O-])c1ccc(NCCNCCOc2nonc2-c2ccccc2)c([N+](=O)[O-])c1	30*	93	101	0	.
O=C(CCc1ccccc1)N=C1SC2CS(=O)(=O)CC2N1c1cccc(F)c1 (centres undefined)	.	100	100	9	.
CCOC(=O)c1ccc(NC(=O)CC2S/C(=N/N=C/c3c[nH]c4ccccc34)NC2=O)cc1 (centres undefined)	31*	104	107	0	.
COc1ccc(N2CCN(C(=O)C(=O)c3cn(CC(=O)N4CCCCCC4)c4ccccc34)CC2)cc1	.	97	-5.0*	5	.
Cc1nn(-c2ccccc2)c(N2CCCCC2)c1/C=N/O	3	95	97	-2	14
CCOc1cccc2sc(N(CCCN(C)C)C(=O)c3ccc(S(=O)(=O)N4CCCCCC4)cc3)nc12	.	103	149*	23	.
O=C(Nc1cccc(-c2ccc(F)cc2)c1)C1CCCN(Cc2cccnc2)C1 (centres undefined)	.	96	104	-2	.
Cc1ccc(-c2c(C(=O)N/N=C/c3cccc(Cl)c3)nnn2-c2nonc2N)cc1	.	112	135*	-1	.
COc1ccc(/C(C)=N/NC(=S)NCCc2ccccc2)cc1	4	85	94	-4	39*
O=C/C(=C\Nc1ccc(Cl)cn1)c1nc2cc(Cl)ccc2o1	30*	100	103	5	17
COc1ccc(N(C(=O)Cn2nnc(-c3ccc(F)cc3)n2)C(C)C(=O)NC2CCCC2)cc1OC (centres undefined)	.	99	98	-3	.
CCS(=O)(=O)Nc1ccc(C2=NN(S(=O)(=O)CC)C(c3cccs3)C2)cc1 (centres undefined)	.	7.0*[inhibitor]	.	-32	.
Cc1ccc(S(=O)(=O)N(CC(=O)Nc2cccc([N+](=O)[O-])c2)C2CCCCC2)cc1	4	104	109	2	-5
Cc1ccccc1NC(=O)c1c(Cl)nc(C)c(Cl)c1C	-13	104	104	-1	-5
CCOc1cccc2sc(N(CCCN(C)C)C(=O)c3ccc(S(=O)(=O)N(C)Cc4ccccc4)cc3)nc12	.	111	233*	62*	.
CCOC(=O)CN(c1cc([N+](=O)[O-])ccc1OC)S(C)(=O)=O	3	99	100	-1	.
CN(C)CCCN(C(=O)c1ccc(S(=O)(=O)N2CCc3ccccc32)cc1)c1nc2c(Cl)cccc2s1	.	109	257*	58*	.
N#Cc1c(C(F)(F)F)cc(-c2cccc(Cl)c2)[nH]c1=O	42*	92	92	-7	4
COC(=O)c1ccc2c(c1)C(C)(C)C(/C=C/c1ccc(O)cc1)=[N+]2C	-40	72	51*[inhibitor]	-8	.
OCCN1CCN(C(c2cccs2)c2ccc3cccnc3c2O)CC1 (centres undefined)	-38	97	68*[inhibitor]	-11	.
COc1ccc(-c2csc(NC(=O)c3ccco3)n2)cc1	65*	103	109	4	.
CC12CCC(C[N+](C)(C)C1)C2(C)C (centres undefined)	6	111	33*	91*	-7
CCN1CCN(CCCNC(=O)C2CCN(c3nnc(-n4cccc4)s3)CC2)CC1	.	103	117	10	.
CC1=C(C(=O)O)N2C(=O)C(NC(=O)c3nn(C)cc3[N+](=O)[O-])C2SC1 (centres undefined)	12	?	?	139*	-7
SMILES	Arbovirus anti	MEKK3 PB1 HTS	MEKK2 WT-MEK5	MEKK2 mut-MEK5	Pf gametocyte
CCc1cccc(N(C(=O)c2csnn2)C(C(=O)NC(C)(C)C)c2ccccn2)c1 (centres undefined)	0	91	88	-7	.
CCCCNS(=O)(=O)NC(=O)C1=C(N2CCCC2)COC1=O	.	.	.	.	-12
O=S(=O)(c1ccc(S(=O)(=O)N(Cc2cccs2)CC2CCCO2)cc1)N1CCCCC1 (centres undefined)	3	102	98	0	-8
Cc1ccc2nc(N(CCCN(C)C)C(=O)c3ccc(S(=O)(=O)N4CCCCCC4)cc3)sc2c1	.	108	171*	28*	.
CC1CCN(S(=O)(=O)c2ccc3c(c2)N(CC(=O)NCCCN2CC(C)CC(C)C2)C(=O)CS3)CC1 (centres undefined)	.	102	117	5	.
CCN1CCN(CCCNC(=O)c2ccc(/C=C3/Sc4ccccc4N(Cc4ccccc4F)C3=O)cc2)CC1	-25	102	177*	40	1
Cc1cc2c(cc1C)C(c1cccc([N+](=O)[O-])c1)CC(=O)N2 (centres undefined)	-9	108	105	2	51*
C#CCOCCOCCOCCNc1nc(N2CCOCC2)nc(N2CCN(C(=O)[C@H](Cc3cc4ccccc4[nH]3)n3cc([C@@H](N)C(C)CC)nn3)CC2)n1 (some centres undefined)	0	101	126	11	.
Cc1ccc(NC(=O)c2ccc(-n3cccn3)c([N+](=O)[O-])c2)cc1	-10	99	96	-3	1
NS(=O)(=O)c1ccc(CCNC(=O)C(=O)NCC2OCCN2S(=O)(=O)c2ccc(Cl)cc2)cc1 (centres undefined)	.	101	100	-2	.
CCC1=NN2C(=N)/C(=C\c3ccc(SCc4ccco4)o3)C(=O)N=C2S1	62*	106	106	0	.
